# Values joined by “and” are separate entries in the source; they are usually repeats but may differ in a detail not shown here. Equal entries are not always repeated. Active and inactive are the calls of the source.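 How the source made its calls: active means compounds killing one labelled cell type while sparing the other, by normalised counts and ratio limits, not self-fluorescent; inactive means the rest.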
# Experiment: differential killing of epithelial or mesenchymal cells, primary screen, imaging, PC-3E GFP, TEM4-18 mCherry, co-culture (AID 1345086);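 further: cells exposed to compound for 72 h before imaging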;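 on red/green cell ratio (normalised): normalised mesenchymal count divided by normalised epithelial count so high means epithelial killing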
# Settings: imaging cell counts, at 1 µM, actives lie on both sides, counts scaled to control wells, 1 = unselective
row,Structure (SMILES),red/green cell ratio (normalised)
1,CCCc1cc(OC)c2c(c1)OCO2,1.07 (inactive)
2,COc1ccc(/C=C/C(=O)O)cc1OC,0.97 (inactive) and 0.98 (inactive)
3,CC[C@@H](C(=O)[C@@H](C)[C@@H](O)[C@H](C)[C@@H]1O[C@@H]([C@@H](CC)C(=O)O)CC[C@@H]1C)[C@H]1OC2(C=C[C@@H](O)[C@]3(CC[C@@](C)([C@H]4CC[C@](O)(CC)[C@H](C)O4)O3)O2)[C@H](C)C[C@@H]1C (stereo not given in full),0.65 (active)
4,C=C[C@@H](C1=CC(=O)C(OC)=C(OC)C1=O)c1ccccc1,0.99 (inactive)
5,O=C1C=CC(=O)c2c(O)c(Cl)c(Cl)c(O)c21,1 (inactive)
6,C=CCS(=O)C[C@H](N)C(=O)O (stereo not given in full),0.94 (inactive)
7,O=C(/C=C/c1ccccc1)c1ccc(O)cc1O,0.95 (inactive)
8,COc1cc2oc3cc(OC)c(OC)c(CC=C(C)C)c3c(=O)c2c(O)c1CC=C(C)C,0.97 (inactive)
9,COc1cc(O)c(C(=O)/C=C/c2ccc(OC)c(O)c2)c(OC)c1,1.01 (inactive)
10,COc1cc(OC)c2c(=O)c(O)c(-c3ccc(OC)c(OC)c3)oc2c1,0.83 (inactive)
11,CC(=O)Oc1ccc2c(c1C(C)C)CCC1C(C)(C)CCC[C@]21C (stereo not given in full),0.8 (inactive)
12,O=C(NC1CCCCC1)NC1CCCCC1,0.92 (inactive)
13,Cc1c(S(=O)(=O)O)oc2c1C(=O)C(=O)c1c-2ccc2c1CCCC2(C)C,0.95 (inactive)
14,O=C(O)/C=C/C=C/c1ccc2c(c1)OCO2,1.14 (inactive)
15,CC(C)c1ccc2c(c1)CCC1C(C)(C(N)=O)CCCC21C (stereo not given),1.04 (inactive)
16,COc1ccc2oc3ccccc3c(=O)c2c1,0.95 (inactive)
17,CCCCCCCCCCCCCCCC(=O)OCC(O)CO (stereo not given),0.84 (inactive)
18,O=S(=O)(O)c1cc(N=C=S)ccc1/C=C/c1ccc(N=C=S)cc1S(=O)(=O)O,0.86 (inactive)
19,C=CC(C1=CC(=O)C=CC1=O)c1ccccc1 (stereo not given),0.88 (inactive)
20,CC(CCC(=O)O)[C@H]1CCC2C3C[C@H](O)[C@@H]4C[C@H](O)CC[C@]4(C)C3CC[C@@]21C (stereo not given in full),0.83 (inactive)

row,Structure (SMILES),red/green cell ratio (normalised)
1,O=c1cc(-c2ccccc2O)oc2cc(O)ccc12,1 (inactive)
2,C/C1=C/CC(C)(C)/C=C/C/C(C)=C/CC1,0.95 (inactive)
3,S=c1ccss1,1.04 (inactive)
4,CC(=O)O[C@H]1C[C@@H](OC(C)=O)C(C)(C)C2C[C@@H](O)[C@]3(C)C(CC[C@@]4(C)[C@H](c5ccoc5)OC(=O)[C@H]5O[C@]543)[C@]21C (stereo not given in full),0.99 (inactive)
5,CC(=O)Oc1cc(OC(C)=O)c2c(c1)O[C@H](c1ccc(OC(C)=O)c(OC(C)=O)c1)[C@@H](OC(C)=O)C2,0.85 (inactive)
6,CC1(C)C(=O)[C@@H]2C[C@@]3(O)C4=CC(=O)O[C@@H](c5ccoc5)[C@]4(C)CCC3C(C)(C2=O)[C@H]1CC(=O)O (stereo not given in full),1 (inactive)
7,OC[C@H]1O[C@@H](O[C@H]2[C@H](O)[C@@H](O)[C@@H](O)O[C@@H]2CO)[C@H](O)[C@@H](O)[C@@H]1O,1.17 (inactive)
8,CC(=O)OC/C=C(\C)CC/C=C(\C)CC/C=C(\C)CC/C=C(\C)CC/C=C(\C)CC/C=C(\C)CC/C=C(\C)CC/C=C(\C)CCC=C(C)C,0.99 (inactive)
9,CC(=O)O[C@@H]1CC2C(C)(C)C(=O)C3OC3[C@]2(C)C2CC[C@@]3(C)[C@H](c4ccoc4)OC(=O)C4OC43[C@@]21C (stereo not given in full),1.04 (inactive)
10,O=C(O)c1ccc2c(c1)OCO2,1.05 (inactive)
11,C=C[C@@]1(C)CC(=O)[C@@]2(O)[C@](C)(O1)[C@@H](O)[C@@H](O)C1C(C)(C)CC[C@H](O)[C@@]12C (stereo not given in full),1.15 (inactive)
12,COc1ccc(-c2cc(=O)c3c(OC)c(OC)c(OC)cc3o2)cc1OC,1.21 (inactive)
13,CC(=O)O[C@H]1C[C@@H](O)C(C)(C)C2C[C@@H](OC(C)=O)[C@]3(C)C(CC[C@@]4(C)[C@H](c5ccoc5)OC(=O)C5OC543)[C@]21C (stereo not given in full),0.84 (inactive)
14,COc1ccc([C@H]2COc3c(ccc(O)c3OC)C2)c(OC)c1O,0.9 (inactive)
15,CC1(C)C(=O)C=C[C@@]2(C)C1CC(=O)[C@]1(C)C2CC[C@@]2(C)[C@H](c3ccoc3)OC(=O)[C@H]3O[C@]321 (stereo not given in full),1.47 (inactive)
16,COc1ccc(-c2cc(=O)c3c(O)c(OC)c(OC)c(OC)c3o2)cc1OC,1.15 (inactive)
17,NC(Cc1ccc(F)cc1)C(=O)O (stereo not given),0.96 (inactive)
18,O=c1cccc2ccc(O)c(O)c2c1O,1.04 (inactive)
19,C#CCCCCCCCCCCCc1ccco1,0.97 (inactive)
20,COC1=CC(=O)C(O)=C/C1=C\C=C\c1ccccc1,1.11 (inactive)

# Same assay, conditions: imaging cell counts, measured here: epithelial PC-3E GFP cell survival, at 1 µM
row,Structure (SMILES),normalised cell number
1,CCCc1cc(OC)c2c(c1)OCO2,0.92
2,COc1ccc(/C=C/C(=O)O)cc1OC,0.93 and 1
3,CC[C@@H](C(=O)[C@@H](C)[C@@H](O)[C@H](C)[C@@H]1O[C@@H]([C@@H](CC)C(=O)O)CC[C@@H]1C)[C@H]1OC2(C=C[C@@H](O)[C@]3(CC[C@@](C)([C@H]4CC[C@](O)(CC)[C@H](C)O4)O3)O2)[C@H](C)C[C@@H]1C (stereo not given in full),0.55
4,C=C[C@@H](C1=CC(=O)C(OC)=C(OC)C1=O)c1ccccc1,1.04
5,O=C1C=CC(=O)c2c(O)c(Cl)c(Cl)c(O)c21,1.04
6,C=CCS(=O)C[C@H](N)C(=O)O (stereo not given in full),1.04
7,O=C(/C=C/c1ccccc1)c1ccc(O)cc1O,1.05
8,COc1cc2oc3cc(OC)c(OC)c(CC=C(C)C)c3c(=O)c2c(O)c1CC=C(C)C,1
9,COc1cc(O)c(C(=O)/C=C/c2ccc(OC)c(O)c2)c(OC)c1,0.89
10,COc1cc(OC)c2c(=O)c(O)c(-c3ccc(OC)c(OC)c3)oc2c1,1.23
11,CC(=O)Oc1ccc2c(c1C(C)C)CCC1C(C)(C)CCC[C@]21C (stereo not given in full),1.07
12,O=C(NC1CCCCC1)NC1CCCCC1,1.15
13,Cc1c(S(=O)(=O)O)oc2c1C(=O)C(=O)c1c-2ccc2c1CCCC2(C)C,1.24
14,O=C(O)/C=C/C=C/c1ccc2c(c1)OCO2,0.9
15,CC(C)c1ccc2c(c1)CCC1C(C)(C(N)=O)CCCC21C (stereo not given),1.22
16,COc1ccc2oc3ccccc3c(=O)c2c1,1.2
17,CCCCCCCCCCCCCCCC(=O)OCC(O)CO (stereo not given),1.14
18,O=S(=O)(O)c1cc(N=C=S)ccc1/C=C/c1ccc(N=C=S)cc1S(=O)(=O)O,1.29
19,C=CC(C1=CC(=O)C=CC1=O)c1ccccc1 (stereo not given),1.13
20,CC(CCC(=O)O)[C@H]1CCC2C3C[C@H](O)[C@@H]4C[C@H](O)CC[C@]4(C)C3CC[C@@]21C (stereo not given in full),1.24

row,Structure (SMILES),normalised cell number
1,O=c1cc(-c2ccccc2O)oc2cc(O)ccc12,0.97
2,C/C1=C/CC(C)(C)/C=C/C/C(C)=C/CC1,1.06
3,S=c1ccss1,1.15
4,CC(=O)O[C@H]1C[C@@H](OC(C)=O)C(C)(C)C2C[C@@H](O)[C@]3(C)C(CC[C@@]4(C)[C@H](c5ccoc5)OC(=O)[C@H]5O[C@]543)[C@]21C (stereo not given in full),0.87
5,CC(=O)Oc1cc(OC(C)=O)c2c(c1)O[C@H](c1ccc(OC(C)=O)c(OC(C)=O)c1)[C@@H](OC(C)=O)C2,0.98
6,CC1(C)C(=O)[C@@H]2C[C@@]3(O)C4=CC(=O)O[C@@H](c5ccoc5)[C@]4(C)CCC3C(C)(C2=O)[C@H]1CC(=O)O (stereo not given in full),1.01
7,OC[C@H]1O[C@@H](O[C@H]2[C@H](O)[C@@H](O)[C@@H](O)O[C@@H]2CO)[C@H](O)[C@@H](O)[C@@H]1O,0.89
8,CC(=O)OC/C=C(\C)CC/C=C(\C)CC/C=C(\C)CC/C=C(\C)CC/C=C(\C)CC/C=C(\C)CC/C=C(\C)CC/C=C(\C)CCC=C(C)C,1.05
9,CC(=O)O[C@@H]1CC2C(C)(C)C(=O)C3OC3[C@]2(C)C2CC[C@@]3(C)[C@H](c4ccoc4)OC(=O)C4OC43[C@@]21C (stereo not given in full),1.01
10,O=C(O)c1ccc2c(c1)OCO2,1
11,C=C[C@@]1(C)CC(=O)[C@@]2(O)[C@](C)(O1)[C@@H](O)[C@@H](O)C1C(C)(C)CC[C@H](O)[C@@]12C (stereo not given in full),0.91
12,COc1ccc(-c2cc(=O)c3c(OC)c(OC)c(OC)cc3o2)cc1OC,0.9
13,CC(=O)O[C@H]1C[C@@H](O)C(C)(C)C2C[C@@H](OC(C)=O)[C@]3(C)C(CC[C@@]4(C)[C@H](c5ccoc5)OC(=O)C5OC543)[C@]21C (stereo not given in full),0.84
14,COc1ccc([C@H]2COc3c(ccc(O)c3OC)C2)c(OC)c1O,0.99
15,CC1(C)C(=O)C=C[C@@]2(C)C1CC(=O)[C@]1(C)C2CC[C@@]2(C)[C@H](c3ccoc3)OC(=O)[C@H]3O[C@]321 (stereo not given in full),0.82
16,COc1ccc(-c2cc(=O)c3c(O)c(OC)c(OC)c(OC)c3o2)cc1OC,0.95
17,NC(Cc1ccc(F)cc1)C(=O)O (stereo not given),0.88
18,O=c1cccc2ccc(O)c(O)c2c1O,0.98
19,C#CCCCCCCCCCCCc1ccco1,1.01
20,COC1=CC(=O)C(O)=C/C1=C\C=C\c1ccccc1,0.95
